Consider 20 molecules from PubChem BioAssay (NCI).

The panel holds about 79,000 compounds, 15% with a hit somewhere; the sample as a whole holds those more often. A number with no mark means an inactive call. Active and inactive are the calls of the source. Cut-off read from the data, not from the text of the source: active = growth inhibition above about 70%; inactive = the rest.

A short description of assay [1]: NCI Yeast Anticancer Drug Screen. Data for the rad50 strain (AID 155).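 Note: 0% = growth of vehicle-only cultures of the same strain.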 The settings on record: S. cerevisiae rad50 strain growth inhibition; at 50.0 µM; stronger effect = higher value. In outline:
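Readout: growth inhibition relative to vehicle-treated cultures. Compound exposure was carried out in a genetically defined yeast strain deficient in DNA damage repair.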

Assay [2] in a line: NCI Yeast Anticancer Drug Screen. Data for the mec2-1 strain (AID 157). The settings on record: S. cerevisiae mec2-1 strain, at 50.0 µM, stronger effect = higher value. The method, boiled down: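 Test agents were screened against the mec2-1 yeast strain, with defined DNA repair or cell cycle alteration. Growth was scored as inhibition against vehicle-only controls.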
Assay [3] can be described thus: NCI Yeast Anticancer Drug Screen. Data for the sgs1 mgt1 strain (AID 161).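 Note: 0% = growth of cultures given vehicle only.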 The settings on record: S. cerevisiae sgs1 mgt1 strain, at 50.0 µM, stronger effect = higher value. The method, boiled down: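 Genetically altered yeast, compound exposure, growth inhibition relative to vehicle.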
Assay [4] is described as follows: NCI Yeast Anticancer Drug Screen. Data for the cln2 rad14 strain (AID 165).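 Note: 0% = growth equal to vehicle treated cultures.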 As to conditions: S. cerevisiae cln2 rad14 strain, at 50.0 µM, stronger effect = higher value. The method, boiled down:
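Growth of compound-exposed yeast (cln2 rad14 genotype) measured and expressed as inhibition relative to vehicle.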

Assay [5] in a line: NCI Yeast Anticancer Drug Screen. Data for the bub3 strain (AID 167). The settings on record: S. cerevisiae bub3 mutant strain, at 50.0 µM, stronger effect = higher value. The method, boiled down:
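Readout: yeast growth inhibition, expressed relative to vehicle-only wells. The test organism is a mutant strain from a panel with lesions in DNA repair or checkpoint genes.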

The nature of assay [6]: NCI Yeast Anticancer Drug Screen. Data for the mlh1 rad18 strain (AID 175). The settings on record: S. cerevisiae mlh1 rad18 strain growth inhibition; at 50.0 µM; stronger effect = higher value. In outline:
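In this whole-cell yeast screen, a strain with altered DNA damage repair is challenged with compound, and its growth is measured against matched vehicle-treated controls.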

On to `CC1(CC2(C)SCCCS2)SCCCS1`, for which the growth inhibition in assay [1] was -1.1%; in assay [2], -7.55%; in assay [3], 10.7%; in assay [4], -2.35%; in assay [5], -5.8%; in assay [6], 7.8%.

Take `c1ccc(C2=NOC(c3ccccc3)N2C23CC4CC(CC(C4)C2)C3)cc1` (stereo not given): the growth inhibition in assay [1] was 2.9%; in assay [2], 4.4%; in assay [3] it was -17.5%; in assay [4], 24.4%; in assay [5], -13%; in assay [6] it was 36.1%.

Take `CCCCCCCCCCCCCCCC(=O)NCNC(=O)CCCCCCCCCCCCCCC`: the growth inhibition in assay [1] is -2.15%; in assay [2] it was -9.75%; in assay [3], -20.4%; in assay [4], -6.55%; in assay [5], 2.65%; in assay [6], -14.2%.

With `CN1CCC(=C2c3ccccc3CC(O)c3sccc32)CC1` (stereo not given), the growth inhibition in assay [1] is 24.2%; in assay [2], 5.7%; in assay [3], -16.6%; in assay [4] it was 3.5%; in assay [5] it was 9.2%; in assay [6], 39%.

Consider `O=C(Nc1ccccc1O)C(O)C(O)C(O)C(O)CO` (stereo not given), for which the growth inhibition in assay [1] was 35%; in assay [2], 30.7%; in assay [3], 38.8%; in assay [4], 23.2%; in assay [5], 52.1%; in assay [6], 58.8%.

Regarding `C=Cc1ccccc1NC(C(=O)O)c1ccccc1` (stereo not given), the growth inhibition in assay [1] was 18.8%; in assay [2], -5.05%; in assay [3], -0.8%; in assay [4], 18.6%; in assay [5], 7.2%; in assay [6], 1.35%.

Consider `C(=Nc1ccccc1-c1ccccc1N=Cc1ccccc1)c1ccccc1`, for which the growth inhibition in assay [1] is 7.6%; in assay [2], 7.3%; in assay [3] it was -1.25%; in assay [4], 7.2%; in assay [5] it was -7.75%; in assay [6] it was -17.9%.

Consider `COC(=O)C(/C(=N/N)C(=O)Nc1cccc(O)c1)c1nc2ccccc2[nH]c1=O` (stereo not given), for which the growth inhibition in assay [1] is -39.1%; in assay [2], -7.65%; in assay [3], -42%; in assay [4], -15.2%; in assay [5] it was -39.1%; in assay [6], -34.4%.

On to `COc1ccc2nccc(CO)c2c1`, for which the growth inhibition in assay [1] is 4.95%; in assay [2], -3.4%; in assay [3], -0.8%; in assay [4], -33.2%; in assay [5], 5.7%; in assay [6] it was 0.75%.

For `CC(=O)c1ccccc1NS(=O)(=O)c1ccc2nc(C)n(NS(=O)(=O)c3ccccc3C(C)=O)c(=O)c2c1`, the growth inhibition is 43.5% in assay [1]; 19.6% in assay [2]; -5.25% in assay [3]; 7.2% in assay [4]; 4.55% in assay [5]; 28.6% in assay [6].

On to `CCOC(=O)NC(=O)c1cn(CCN2CCN(C(=O)CCCCCCCCCCC(=O)N3CCN(CCn4cc(C(=O)NC(=O)OCC)c(=O)[nH]c4=O)CC3)CC2)c(=O)[nH]c1=O`, for which the growth inhibition in assay [1] was 16.4%; in assay [2], 4.15%; in assay [3], 11.2%; in assay [4], -1.35%; in assay [5], -3.45%; in assay [6], 8.55%.

With `CC(=O)[C@H]1CC[C@H]2[C@@H]3CC(=O)C4=CC(=O)CC[C@]4(C)[C@H]3C(=O)C[C@]12C`, the growth inhibition was 11.3% in assay [1]; -12.2% in assay [2]; 11.2% in assay [3]; -25.6% in assay [4]; 0.45% in assay [5]; -4.9% in assay [6].

In the case of `C1=C(c2ccccc2)C(OC2Oc3ccccc3C=C2c2ccccc2)Oc2ccccc21` (stereo not given), the growth inhibition was 23.1% in assay [1]; -2.15% in assay [2]; 6.35% in assay [3]; 11.9% in assay [4]; 22.2% in assay [5]; -3.65% in assay [6].

As to `O=C1C=C(C2CCCCC2)C(=O)c2ccccc21`, the growth inhibition in assay [1] is 17%; in assay [2], 2.6%; in assay [3], 15.4%; in assay [4], 18.3%; in assay [5], 58.5%; in assay [6] it was 10.3%.

In the case of `CCOC(=O)C(=CC(CC)CC)C(=O)OCC`, the growth inhibition in assay [1] was 8.7%; in assay [2], -18.4%; in assay [3] it was -10.2%; in assay [4], -4.1%; in assay [5] it was -16.2%; in assay [6] it was -0.85%.

Regarding `OCCOc1ccc2ccccc2c1-c1c(OCCO)ccc2ccccc12`, the growth inhibition in assay [1] was 98.5% (active); in assay [2], 95.7% (active); in assay [3], 98.5% (active); in assay [4], 97.7% (active); in assay [5], 98.9% (active); in assay [6] it was 98.6% (active).

Consider `CC(=O)N1C(Nc2ccccn2)CCN1c1ccccc1` (stereo not given), for which the growth inhibition in assay [1] was -30.9%; in assay [2], -45.3%; in assay [3] it was -21.4%; in assay [4], 16.6%; in assay [5], 7.9%; in assay [6], -23.2%.

In the case of `C=C/C=N/Nc1ccc([N+](=O)[O-])cc1[N+](=O)[O-]`, the growth inhibition in assay [1] was 2.5%; in assay [2], 5.4%; in assay [3], 2.2%; in assay [4] it was 5.9%; in assay [5], 2.4%; in assay [6], -1.35%.

As to `CCC[CH2][Ge]([CH2]CCC)([CH2]CCC)[n]1ccc2ccccc21`, the growth inhibition is 24% in assay [1]; 31.2% in assay [2]; 47% in assay [3]; 20.3% in assay [4]; 45.9% in assay [5]; 44.7% in assay [6].

Turning to `CCC/C(=N/NC(=O)C1CCCO1)c1ccccc1` (stereo not given), the growth inhibition in assay [1] is -1.8%; in assay [2], 18.4%; in assay [3] it was 16.6%; in assay [4] it was -4.2%; in assay [5], 7.5%; in assay [6] it was 26%.
